Screening results (PubChem)
Exocytosis inh: lytic granule exocytosis inhibition | TALL-104 LAMP-1 surface exposure, flow cytometry; cells stimulated with thapsigargin and PMA | inhibition, % at 10 µM | 360,000 tested, 0.66% active | AID 651702;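 active = inhibition above about 55%, limit read from the data; inconclusive = no clear call, values can overlap the other calls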
Myeloid diff MLP: myeloid differentiation induction; ER-HoxA9 myeloid progenitors, lysozyme-GFP differentiation, flow cytometry; calls only at 10 µM; 360,000 tested, 1% active; AID 624256;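 active = normalized GFP-positive differentiation at or above the plate's own cutoff, the solvent-only control mean plus 3 SD; inconclusive = no clear call, values can overlap the other calls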;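 also: cells exposed to compound for four days before flow analysis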
ABCB6 inh 2: inhibitors of human ABC transporter ABCB6; Q9NP58; K562-ABCB6 porphyrin accumulation, flow cytometry, 1 h; hits give low values; fluorescence ratio to DMSO, % at 10 µM; 360,000 tested, 0.19% active;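 active = fluorescence ratio to DMSO below 75%, the collection mean minus 3 SD; inconclusive = too few cells collected in the well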;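 also: signal is porphyrin accumulated inside mitochondria; 100% equals median channel fluorescence of DMSO control wells; lower ratio means ABCB6 inhibition with less porphyrin fluorescence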
Granule exo CP1: blocks lytic granule exocytosis; 1,500 tested, 11% active; shares compounds with Exocytosis inh; AID 651954; TALL-104 cells, LAMP-1 externalization, flow cytometry; stimulated with PMA plus thapsigargin; inhibition, % at 10 µM; in the data active = inhibition above about 60%;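 also: 0% = stimulated vehicle wells and 100% = unstimulated wells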
The depositor's hits bear a star; i = inactive; ? = inconclusive; / = not tested or not shown. A selection: hits, their analogues and other compounds. The true share with any hit is near 1.8%.

SMILES	Exocytosis inh	Myeloid diff MLP	ABCB6 inh 2	Granule exo CP1
O=C(NC1CCCC1)C(c1ccccc1)n1c(Cc2cc(F)cc(F)c2)nc2ccccc21 (stereo unspecified)	2.2	i	/	/
CC(=O)c1c(C)oc2c1cc(O)c1ccccc12	88.9*	i	96.0	-13.2
CC(C)(C)OC(=O)N1CCC(NC(=O)c2ncn(Cc3ccccc3)c2C(=O)NC2CCN(C(=O)OC(C)(C)C)CC2)CC1	-0.1	i	92.0	/
CCn1cc(Cl)c(C(=O)Nc2c(C)nn(Cc3c(F)c(F)c(F)c(F)c3F)c2C)n1	0.0	i	92.0	/
O=P1(NC2CCCC2)OCC2(CO1)COP(=O)(NC1CCCC1)OC2 (stereo unspecified)	-2.9	i	101.0	/
COc1ccccc1C(=O)Nc1c(C(=O)N(CCN(C)C)Cc2ccco2)oc2ccccc12	65.8*	i	102.0	1.9
CC(NC(=O)C1CCN(S(=O)(=O)c2ccc(Br)s2)CC1)c1ccccc1 (stereo unspecified)	66.2*	i	102.0	-11.4
COc1cc(NC(=O)c2sc3ncn(CC(=O)N4CCCCC4)c(=O)c3c2C)cc(OC)c1OC	10.2	i	105.0	/
COc1ccc(C(C)(C)C)cc1NS(=O)(=O)c1cccc2cccnc12	59.0*	i	100.0	-11.6
CN(CC(=O)NCCc1ccc(F)cc1)Cc1ccc(Br)cc1	69.8*	i	104.0	-13.3
Nc1ncnc2c1ncn2[C@@H]1O[C@H](CNS(=O)(=O)c2cc(S(=O)(=O)c3ccccc3)cs2)[C@@H](O)[C@H]1O	-0.1	i	100.0	/
Cc1cc(C(=O)Nc2c(F)c(F)c(F)c(F)c2F)n(-c2ccccc2)n1	-15.5	i	96.0	/
CCOC(=O)C1(Cc2cccc(OC)c2)CCN(C/C=C/c2ccc(OC)cc2)CC1	22.6	i	?	/
CCOC(=O)C1(Cc2ccccc2)CCN(Cc2cc(OC)c3c(c2)OCO3)CC1	59.8*	i	103.0	-3.8
Cc1cccc(OCCCC(=O)NNC(=O)CCN2CCN(c3ccccc3)CC2)c1	3.2	i	95.0	/
CCn1c2ccc(C)cc2c2nnc(SCCN3CCCCC3)nc21	97.2*	i	90.0	-3.1
CN(C(=O)Cc1c(C(=O)O)n(C)c2ccccc12)c1ccc(Cl)cc1	0.8	i	99.0	/
O=C(NCc1ccccc1)c1cccc(COc2ccccc2Cl)c1	1.2	i	83.0	/
Cc1cccc(NC(=O)c2nc[nH]c2C(=O)Nc2cc(Br)ccc2F)c1	0.3	i	102.0	/
O=C(NCc1ccncc1)C1Cc2c(-c3ccc(Cl)cc3)ccnc2O1 (stereo unspecified)	4.2	i	101.0	/
COc1cccc(NS(=O)(=O)NC(=O)c2c(C)[nH]c3ccccc23)c1	-0.2	i	104.0	/
CCCCOc1ccc(C(O)(CC)CCN2CCOCC2)cc1 (stereo unspecified)	-1.4	i	97.0	/
CC1CCN(c2ccc3nnc(CCC(=O)N4CCN(c5ccc(F)cc5)CC4)n3n2)CC1	-0.3	?	96.0	/
Cc1cc(Nc2cc(Cl)cc(Cl)c2)nc(N)n1	61.6*	i	96.0	-10.2
COc1ccccc1-c1cc(C(F)(F)F)nc(S(=O)(=O)CCCC(=O)N2CCCCC2C)n1 (stereo unspecified)	64.4*	/	92.0	4.0
SMILES	Exocytosis inh	Myeloid diff MLP	ABCB6 inh 2	Granule exo CP1
COc1ccccc1C(=O)NN(C)C1=NS(=O)(=O)c2ccccc21	3.3	i	100.0	/
Cc1ccc2c(c1)-c1c(cnn1CC(=O)O)CO2	-0.9	i	101.0	/
CS(=O)(=O)c1ncc(Cl)c(C(=O)Nc2ccc(N3CCOCC3)cc2)n1	15.9	/	93.0	/
COc1cc(C#N)ccc1OCC(=O)Nc1cccc(S(=O)(=O)N(C)c2ccccc2)c1	-1.7	i	94.0	/
COc1cc(CN2C[C@@H](CO)O[C@@H](n3cnc4c(N(C)C)ncnc43)C2)cc(OC)c1OC	-5.5	i	95.0	/
Cc1ccc(S(=O)(=O)N2CCN(Cc3nc4sc(C)c(C)c4c(=O)[nH]3)CC2)cc1	-4.9	i	103.0	/
COc1cc(C)ccc1OCc1cc(C(=O)N2CCC(c3ccc(F)cc3)C2)no1 (stereo unspecified)	76.7*	i	97.0	-2.7
COc1ccc(CCNCC(O)COc2ccc(OC)cc2C(C)(C)C)cc1 (stereo unspecified)	60.7*	i	112.0	-4.7
CN1CCN(C(=O)CCCN2C(=O)/C(=C/c3ccc(Cl)cc3)SC2=S)CC1	0.9	i	98.0	/
COC(=O)c1ccc(OCC(O)CN2CCc3cc(OC)c(OC)cc3C2c2ccccc2)cc1 (stereo unspecified)	73.5*	i	88.0	-12.1
CCOc1ccc(N2CC(C(=O)NNC(=O)c3ccc(Br)cc3)CC2=O)cc1 (stereo unspecified)	3.9	i	102.0	/
COc1ccc2nc(SC(C)C(=O)NC3CCCCC3)[nH]c2c1 (stereo unspecified)	0.0	i	99.0	/
Cc1ccc(C(=O)N2CCN(C(=O)c3ccco3)CC2)cc1NC(=O)c1ccco1	0.6	i	102.0	/
